# Compounds with a hit are over-represented: about 21% of the library has one in this group of screens.
# DT40 TDP1 CPT = DT40-hTDP1 cell growth loss with CPT | chicken DT40 Tdp1-/-;hTDP1 cells + 20 nM CPT, ATP luminescence, 48 h | Potency, µM (doses to about 46.2 µM), hits mostly inhibitors | 12% of 420,000 active | AID 686979; also: nearly all actives have a fitted effect of over 55% in size
#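 Chicken DT40 Tdp1-/- cells complemented with human TDP1, 400 cells/well, exposed to compounds plus 20 nM camptothecin for at least 48 h at 37 C; viability read as ATP content by CellTiter-Glo luminescence.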
# DT40 TDP1 no CPT = qHTS for Inhibitors of human tyrosyl-DNA phosphodiesterase 1 (TDP1): qHTS in cells in absence of CPT; DT40 Tdp1-/- hTDP1 cells, no CPT, ATP luminescence, 48 h; Potency, µM (series often up to 46.2 µM), most hits filed as inhibitors; 15% of 420,000 active; AID 686978, 2013; also: nearly all actives have a fitted effect of over 55% in size
#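 Chicken DT40 Tdp1-/- cells stably complemented with human TDP1 were seeded at 400 cells/well with DMSO in place of 20 nM camptothecin. After compound pinning, cells grew at least 48 hr at 37 °C; viability read by CellTiter-Glo luminescence.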
# VP16 counter = inhibits Gal4-VP16 luciferase reporter, ROR gamma counter-screen; 3.5% of 310,000 active; Drosophila S2 Gal4-VP16 UAS-luciferase, luminescence, 20 h; Potency, µM (highest dose often 53.6 µM), actives largely listed as inhibitors;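 also: Gal4-VP16 expression switched on by copper sulfate through the metallothionein promoter; nearly all actives have a fitted effect of over 50% in size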
# RORg inh = inhibitors of mouse ROR gamma transcriptional activity. Potency, µM (top dose mostly 53.6 µM), hits mostly inhibitors. 5.4% of 310,000 active. Drosophila S2 Gal4-RORgamma UAS-luciferase reporter, 20 h. AID 2551. P51450; also: nearly all actives have a fitted effect of over 60% in size
# Target sequence (P51450 whole entry, looked up, the tested form may be a part): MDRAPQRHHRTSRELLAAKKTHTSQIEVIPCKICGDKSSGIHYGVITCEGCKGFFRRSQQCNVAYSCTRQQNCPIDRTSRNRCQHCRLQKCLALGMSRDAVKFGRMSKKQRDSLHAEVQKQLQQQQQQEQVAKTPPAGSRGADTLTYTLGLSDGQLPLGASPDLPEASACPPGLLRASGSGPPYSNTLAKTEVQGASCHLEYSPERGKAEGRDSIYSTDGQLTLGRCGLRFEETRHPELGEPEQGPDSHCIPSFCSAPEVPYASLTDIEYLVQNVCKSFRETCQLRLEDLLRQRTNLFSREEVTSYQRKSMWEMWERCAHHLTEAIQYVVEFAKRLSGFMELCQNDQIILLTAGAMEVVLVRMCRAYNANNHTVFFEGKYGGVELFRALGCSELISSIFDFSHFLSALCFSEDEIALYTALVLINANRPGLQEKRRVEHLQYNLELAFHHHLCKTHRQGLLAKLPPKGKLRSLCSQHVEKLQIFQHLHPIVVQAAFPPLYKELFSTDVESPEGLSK
#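 In this cell-based reporter format, copper sulfate (700 uM final) drives Gal4–ROR gamma fusion expression from a metallothionein promoter in Drosophila Schneider cells; compounds preincubated 1 hr, reporter read after 20 hr at ambient temperature.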
# ELG1 DNA repair = inhibitors of ELG1-dependent DNA repair in HEK293T cells. HEK293T ELG1-luciferase reporter, luminescence, 16 h; DNA damage induced by 5-fluorouridine. Potency, µM (top dose mostly 46.1 µM), hits mostly inhibitors. 2.3% of 330,000 active; also: nearly all actives have a fitted effect of over 55% in size
#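 Reporter activity after DNA damage by 5-fluorouridine is monitored. Compound-treated cells incubate 16 hr at 37 °C, then ONE-Glo is added for 30 min before luminescence reading.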
# IL1B secr inh = blocks inflammasome-driven IL-1 beta release; 4.7% of 360,000 active; THP-1 LPS/ATP IL-1B secretion, AlphaLISA, 16 h; active compounds read low; AID 743279; activity change, % at 57.5 µM; in the data active = activity change below about -50%; inconclusive = mostly about -30% to -49%
#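 Secreted IL-1B measured by AlphaLISA bead assay after 16 h compound exposure of THP-1 cells; compounds (final up to 57.5 uM) added 1 h before LPS (250 ng/mL) and ATP (1.25 mM) stimulation; lower signal means less secretion.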
# Hits are given with their value; – = inactive; ? = inconclusive; · = not tested or not shown; [ ] = another dose, or the depositor's remark. Unless noted, calls follow the shape of the dose curve; as a rule, active = well fitted curve in the direction sought with a large enough effect; inconclusive = small, poorly fitted or top-dose-only effect, or another doubt; inactive = no such curve, though single readings can be large; an effect the other way counts as inactive or inconclusive.
SMILES,DT40 TDP1 CPT,DT40 TDP1 no CPT,VP16 counter,RORg inh,ELG1 DNA repair,IL1B secr inh
Cc1ccc(NC(=O)Cc2n[nH]c(=O)c3ccccc23)cc1S(=O)(=O)N1CCCCCC1,?,16µM,·,·,?,–
Cc1cccc(N2CN(Cc3cccnc3)CNC2=S)c1C,–,–,–,–,–,–
O=C(NC1(O)C(=O)c2ccccc2C1=O)c1ccccc1,26µM,?,–,–,–,–
COc1ccc(N2CCN(CCCNC(=O)Nc3ccccc3Cl)CC2)cc1,?,21µM,·,·,·,·
COc1ccc(S(=O)(=O)N2CCC(C(=O)Nc3ccccc3N3CCCCC3)CC2)cc1OC,?,?,–,–,?,–
COc1ccc(NC(=O)C2=C(C)Nc3nc(CCCO)nn3C2c2ccc(O)cc2)cc1 (stereo not drawn),–,–,·,·,·,·
N#CC1=C2SCC(O)(c3ccccc3)N2C(=O)CC1c1ccccc1F (stereo not drawn),13µM,8.2µM,–,–,–,?
COCCN1CSC(=S)N(Cc2ccco2)C1,21µM,4.6µM,–,?,–,–
CCOC(=O)C1=C(C)NC(C)=C(C(=O)OCC)C1C(=O)OCC(=O)NCc1ccco1,–,20.6µM,·,·,10.3µM,–
O=S(=O)(Nc1ccccc1)c1ccc(-c2cnc(C3CC3)o2)cc1,3.66µM,2.31µM,–,–,–,–
O=C(CSc1nnc2ccc(-c3ccccn3)nn12)N1CCCC1,–,–,·,·,·,–
COC(=O)c1cc(OC)c(OC)cc1NC(=O)c1ccccc1C,–,–,–,–,–,–
COc1ccccc1NC(=O)C(Cc1ccccc1)NS(=O)(=O)c1ccc2c(c1)c(=O)n(C)c(=O)n2C (stereo not drawn),23µM,?,·,·,·,·
CN1CCN(NC(=O)CN2C(=O)/C(=C/c3ccccc3F)SC2=S)CC1,·,·,–,0.22µM,–,·
COc1ccc(CCNC(=O)c2cc(-c3ccco3)on2)cc1OC,10µM,16µM,–[10 µM],–,–,?
CCOc1ccc2c(c1)C(c1ccccc1)=NNC(c1ccccc1)=N2,?,?,–,–,13µM,–
O=C(CSc1nc2cc(Cl)ccc2s1)N1CCCc2ccccc21,?,14µM,–[0.365 µM],–,–,–
CC1(C)C2CCC1(CS(=O)(=O)NCc1ccc(Cl)cc1Cl)C(=O)C2 (stereo not drawn),–,–,–,–,–,–
O=C(Cc1ccccc1)N(Cc1cccnc1)c1nc2ccc(Cl)cc2s1,?,–,·,·,·,·
N/C(=N\OC(=O)c1cccc2ccccc12)c1ccc(Br)cc1,–,–,5µM,10µM,?,–
Cc1nn(-c2ccc(N3CCOCC3)nn2)c(C)c1CCC(=O)N1CCN(C)CC1,–,–,–,–,–,–
CCOC(=O)c1[nH]c(C)c(C(=O)NCc2ccc(OC)cc2)c1C,–,–,–,–,–,–
Cc1nn(-c2nc(-c3ccco3)cc(C(F)(F)F)n2)c(C)c1Cl,–,–,–,–,–,–
CC(C(=O)N1c2ccccc2CC1C)N1CCN(S(=O)(=O)c2ccccc2F)CC1 (stereo not drawn),?,?,·,·,–,–
Cc1cc2c3c(c1C)C1(C(=O)N3C(C)(C)CC2C)C(C#N)=C(N)Oc2n[nH]c(C)c21 (stereo not drawn),?,23.1µM,–,–,–,–
SMILES,DT40 TDP1 CPT,DT40 TDP1 no CPT,VP16 counter,RORg inh,ELG1 DNA repair,IL1B secr inh
CCN(CC)C1Oc2cc3c(cc2C(c2cccc(OC)c2O)C1C)OCO3 (stereo not drawn),?,23µM,·,·,·,–
CN(C)CCCN(C(=O)C1COc2ccccc2O1)c1nc2ccc(F)cc2s1 (stereo not drawn),?,?,–,–,–,–
COc1ccc(-n2nc(C(=O)NCC(=O)Nc3ccc(F)cc3)c3ccccc3c2=O)cc1,–,?,–,?,?,–
CN1OC[C@@H]2CN3C(=O)N(c4ccccc4)c4ccccc4[C@@H]3C[C@@H]21,?,–,·,·,·,–
CCc1ccc2c(-c3cccc(Cl)c3)nc(=O)n(CC)c2n1,–,?,–,?,·,·
O=C1CCN(S(=O)(=O)c2ccccc2)C2CCCCC12 (stereo not drawn),–,?,–,–,–,–
C#CCn1c2ccccc2c(=O)n1CCOc1ccccc1OC,?,?,·,·,·,–
C[C@H](CCC(=O)O)[C@H]1CC[C@H]2[C@H]3C(C[C@H](O)[C@]12C)[C@@]1(C)CC[C@@H](O)C[C@H]1C[C@H]3O (stereo partly drawn),–,–,–,–,·,·
COc1cc(C(=O)ON=C2C=C(C)C(=O)C(C)=C2)cc(OC)c1OC,15µM,16µM,–,–,?,–
N#Cc1ccc(-c2nc3c4ccccc4ccn3c2Cc2cccc(Cl)c2)cc1,16.4µM,18.4µM,·,·,·,–
c1ccc(C2C3=C(Nc4ncnn42)c2ccccc2CCC3)cc1 (stereo not drawn),–,–,?,10µM,–,–
CC(O)(c1ccc(F)c(F)c1)c1nc(-c2cc(F)cc(F)c2)cs1 (stereo not drawn),?,16.4µM,·,·,·,–
CCc1cc(C(=O)Cc2cnn(-c3ccccc3)c2)c(O)cc1O,–,–,?,?,–,–
COc1cc(OC)cc(-c2sc3ccc(OC)cc3c2C#CCCO)c1,?,–,·,·,?,–
CCN1CCN(CCC(=O)Nc2ccc(Br)cc2)CC1,–,–,–,–,–,–
Cc1cccn2c(=O)c(C(=O)NCc3ccccc3Cl)c(O)nc12,16µM,23µM,·,·,·,·
Cc1ccc2nc(SCC(=O)c3ccc(O)cc3O)[nH]c2c1,–,?,3.2µM,–,?,–
COc1cccc(NC(=O)c2cc([N+](=O)[O-])ccc2NC(=O)CNCC2CCCO2)c1 (stereo not drawn),?,?,–,–,9.2µM,–
CCOc1cc(NC(=S)NCC2CCCO2)c(OCC)cc1NC(=O)C1CC1 (stereo not drawn),–,4.6µM,–,11µM,–,–
O=C(N/N=C/c1ccncc1)c1cc(C2CC2)nc2ccccc12,–,?,–,–,–,–
CCOc1nc(-c2ccccc2)ccc1-c1noc(-c2ccc(OC)c(OC)c2)n1,?,–,·,·,·,–
CCOc1cc(C(=O)NCC2CCCO2)cc(OCC)c1OCC (stereo not drawn),–,–,–,–,–,–
N#Cc1c(SCc2c(Cl)cccc2Cl)nc(N)[nH]c1=S,?,?,·,·,–,–
C#CCN(C[C@@H]1[C@@H](OC(=O)NCc2ccccc2F)[C@@H](OC(=O)NCc2ccccc2F)CN(C(=O)OC(C)C)N1C(=O)OC(C)C)S(=O)(=O)c1ccc(C)cc1,7.31µM,7.31µM,·,·,·,–
Cc1ccc(Cl)cc1N1CCN(C(=O)c2cc3c(-c4ccccc4F)nn(C)c3s2)CC1,?,15µM,·,·,·,·
CCN(CC)CCNC(=O)c1ccc(NC(=O)Cc2ccc(OC)c(S(=O)(=O)N3CCOCC3)c2)cc1,–,–,·,·,·,–
CCC(=O)Nc1ccc(-c2nnc(SCc3ccccc3)n2C)cc1,–,–,·,·,·,·
